From PubChem BioAssay (NCATS) come the findings set out here.

Records with an inconclusive call do not appear. Active and inactive are the calls of the source. Calls follow the shape of the dose curve; as a rule, active = well fitted cell-killing curve with a large enough effect; inconclusive = small, poorly fitted or top-dose-only effect; inactive = flat fitted curve, though single readings scatter.

Test [1] is described as follows: Cell Viability - LYMP2-015 (AID 971). Also: nearly all actives have a fitted effect of over 55% in size. Also: potency is read from the fitted curve at half-maximal effect. A digest of the protocol:
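qHTS cytotoxicity: 2500 cells/well, 5 hr 37 C, compound 24 hr 37 C, CellTiter-Glo 30 min RT, luminescence. Loss of ATP = toxicity; AC50 via standard Hill fit.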

A short description of test [2]: Cell Viability - LYMP2-017 (AID 972).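 Also: cells exposed to compound for 24 hours at 37 °C; nearly all actives have a fitted effect of over 55% in size.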 Also: potency is read from the fitted curve at half-maximal effect. The procedure, abridged: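 Luminescent ATP read-out (CellTiter-Glo, 30 min RT) reports viable cell number. Cells: human lymphoblastoid line, 2500 per well, 5 hr preincubation, 24 hr compound exposure at 37 C. AC50 is derived from qHTS concentration-response data using the standard Hill model.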
A short description of test [3]: Cell Viability - LYMP2-019 (AID 973). Also: nearly all actives have a fitted effect of over 55% in size. Also: potency is read from the fitted curve at half-maximal effect. The procedure, abridged: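 qHTS, 1536-well; 2500 cells/well; 5 hr pre-incubation, 24 hr compound exposure, 37 C; CellTiter-Glo added, 30 min RT; luminescence read; AC50 via standard Hill equation.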
The nature of test [4]: Cell Viability - LYMP2-021 (AID 974).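 Also: compound exposure lasts 24 hours at 37 °C; nearly all actives have a fitted effect of over 55% in size.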 Also: potency is read from the fitted curve at half-maximal effect. A digest of the protocol: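 ATP luminescence (CellTiter-Glo, 30 min RT) after 24 h compound exposure at 37 C; 2500 human lymphoblastoid cells/well, 5 h settle beforehand. Cytotoxicity = concentration-dependent ATP drop, AC50 by Hill fit.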
Test [5] is described as follows: Cell Viability - LYMP2-023 (AID 975). A digest of the protocol:
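CellTiter-Glo luminescence after 30 min at room temperature; decrease in intracellular ATP reflects toxicity. Cells: human lymphoblastoid line, 2500/well, 24 hr compound exposure at 37 C. AC50 fitted to standard Hill equation from concentration-response.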

Test [6] can be described thus: Cell Viability - LYMP2-025 (AID 976). Also: series mostly up to about 92 µM. A digest of the protocol: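 CellTiter-Glo luminescence (cellular ATP) after 24 h compound exposure at 37 C; LYMP2-025 human lymphoblastoid cells, 2500/well, complete medium. Tetraoctylammonium bromide positive control. AC50 by Hill equation fit of qHTS concentration-response.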
A short description of test [7]: Cell Viability - LYMP2-002 (AID 977). Also: series mostly up to about 92 µM. The procedure, abridged:
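Human lymphoblastoid cells, 2500/well, complete medium; 5 h 37 C settle; compound 24 h 37 C; CellTiter-Glo, 30 min RT; luminescence. Decrease in ATP = cytotoxicity; AC50 via Hill equation.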

Test [8] can be described thus: Cell Viability - LYMP2-006 (AID 978).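 Also: series mostly up to about 92 µM; cells exposed to compound for 24 hours; nearly all actives have a fitted effect of over 60% in size.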 A digest of the protocol: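 Human lymphoblastoid cells (LYMP2-006), 2500/well in complete medium, were treated with compound for 24 hr at 37 C. Cellular ATP was read by CellTiter-Glo luminescence after 30 min, and AC50 values came from Hill-equation fits of concentration-response data.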
Test [9] in a line: Cell Viability - LYMP2-008 (AID 980). Also: nearly all actives have a fitted effect of over 60% in size. The procedure, abridged: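 Luminescent ATP read-out (CellTiter-Glo, 30 min RT) after 24 hr compound exposure at 37 C of human lymphoblastoid cells in complete medium. Decrease in ATP taken as cytotoxicity; AC50 derived by standard Hill fit of qHTS concentration-response data.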
The nature of test [10]: Cell Viability - LYMP2-010 (AID 981). Also: potency is read from the fitted curve at half-maximal effect. The procedure, abridged: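 qHTS cytotoxicity, 1536-well: 2500 cells/well, 5 hr settle, 24 hr compound at 37 C, CellTiter-Glo 30 min RT, luminescence read. Decrease in ATP = toxicity; AC50 via standard Hill equation. Positive control tetraoctylammonium bromide.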

`CCCCO`: the Potency entry in [1], in test [2], in test [3], in test [4], in test [5] and in test [8] was “inactive” throughout. Also, the Potency result in test [9] and in test [10] was “inactive” in each case. In addition, the result in [6] and in test [7] was inactive.

Regarding `Cc1ccc(S(=O)(=O)O)cc1C`, the Potency entry in test [1], in test [2], in test [3], in [4], in test [5] and in test [8] was “inactive” each time. For the same compound, the Potency result in [9] and in [10] was “inactive” each time. In addition, the result in [6] and in test [7] was inactive.

`CC(C)O`: the Potency result in test [1], in test [2], in test [3], in [4], in test [5] and in [8] was “inactive” in each case. Also, the Potency entry in test [9] and in test [10] was “inactive” each time. The call in [6] and in test [7] was inactive.

With `C[C@H](CCC(=O)O)[C@H]1CC[C@H]2[C@@H]3CC[C@@H]4C[C@H](O)CC[C@]4(C)[C@H]3C[C@H](O)[C@]12C`, the Potency result in test [1], in [2], in test [3], in test [4], in test [5] and in test [8] was “inactive” in each case. For the same compound, the Potency result in test [9] and in test [10] was “inactive” each time. In addition, the call in [6] and in test [7] was inactive.

As for `c1ccc2ccccc2c1`, the Potency entry in test [1], in [2], in test [3], in [4], in test [5] and in test [8] was “inactive” each time. Also, the Potency entry in test [9] and in test [10] was “inactive” in each case. Moreover, the result in [6] and in test [7] was inactive.

As for `CC(C)(C)CC(C)(C)c1ccc(OCCO)cc1`, the Potency result in test [1], in [2], in test [4], in [5], in test [8] and in [9] was “inactive” in each case. Besides, the Potency result in [10] is “inactive”. The compound was classed as inactive in [7].

`CC[C@H]1OC(=O)[C@H](C)[C@@H](O[C@H]2C[C@@](C)(OC)[C@@H](O)[C@H](C)O2)[C@H](C)[C@@H](O[C@@H]2O[C@H](C)C[C@H](N(C)C)[C@H]2O)[C@](C)(O)C[C@@H](C)CN(C)[C@H](C)[C@@H](O)[C@]1(C)O`: the Potency result in [1], in test [2], in test [3], in test [4], in test [5] and in test [8] was “inactive” throughout. The Potency entry in test [9] and in test [10] was “inactive” each time. Moreover, the compound was called inactive in test [6] and in [7].

On to `NC(N)=O`, for which the Potency entry in [1], in test [2], in [3], in [4], in test [5] and in test [8] was “inactive” throughout. Also, the Potency entry in test [9] and in test [10] was “inactive” each time. In addition, the call in test [6] and in test [7] was inactive.

As for `Nc1nccs1`, the Potency entry in test [1], in test [2], in test [3], in [4], in test [5] and in [8] was “inactive” throughout. The Potency result in test [9] and in test [10] was “inactive” throughout. Besides, the compound was classed as inactive in [6] and in [7].

Regarding `CC/C=C\C/C=C\C/C=C\CCCCCCCC(=O)O`, the Potency was 50.1 µM (active) in test [1]; 50.1 µM (active) in test [2]; 50.1 µM (active) in test [3]; 50.1 µM (active) in test [4]; 39.8 µM (active) in test [10]. Also, in test [7], the outcome was inactive.

With `Nc1ccc(N=Nc2ccccc2)c(N)n1`, the Potency entry in test [1], in [2], in test [3], in test [4], in test [5] and in test [8] was “inactive” in each case. The Potency entry in test [9] and in [10] was “inactive” throughout. Besides, the compound was classed as inactive in [6] and in [7].

Regarding `Oc1cccc(O)c1O`, the Potency entry in [1], in test [2], in test [3], in [5], in test [8] and in [9] was “inactive” each time. For the same compound, the result in [6] and in test [7] was inactive.

Take `C[C@H]1O[C@@H](O[C@H]2[C@@H](O)C[C@H](O[C@H]3[C@@H](O)C[C@H](O[C@H]4CC[C@@]5(C)[C@H](CC[C@@H]6[C@@H]5C[C@@H](O)[C@]5(C)[C@@H](C7=CC(=O)OC7)CC[C@]65O)C4)O[C@@H]3C)O[C@@H]2C)C[C@H](O)[C@@H]1O`: the Potency in [2] and in test [10] was 0.251 µM (active) each time.

For `CC1=CCC2CC1C2(C)C` (centres undefined), the Potency entry in test [1], in [2], in [3], in [4], in test [5] and in [8] was “inactive” in each case. Moreover, the Potency entry in test [9] and in test [10] was “inactive” each time. In addition, the compound was classed as inactive in test [6] and in [7].

Consider `Nc1ncnc2c1ncn2[C@H]1CC[C@@H](CO)O1`, for which the Potency result in test [1], in test [2], in test [3], in test [4], in test [5] and in test [8] was “inactive” each time. The Potency result in [9] and in [10] was “inactive” throughout. In addition, the compound was called inactive in [6] and in [7].

Consider `C/C=C/C=C/C(=O)O`, for which the Potency entry in [1], in test [2], in [3], in test [4], in [5] and in [8] was “inactive” throughout. Also, the Potency result in test [9] and in test [10] was “inactive” in each case. Also, the outcome in test [6] and in test [7] was inactive.

`Oc1ccc(/C=C/c2cc(O)cc(O)c2)cc1`: the Potency result in test [1], in test [2], in [3], in test [4], in test [5] and in [8] was “inactive” throughout. Besides, the Potency entry in test [9] and in test [10] was “inactive” each time. In addition, the call in test [6] and in [7] was inactive.

On to `O.O.O.O.O.O.O.O=S(=O)([O-])[O-].[Co+2]`, for which the Potency result in test [2], in test [5], in [8] and in test [9] was “inactive” each time. The outcome in test [6] was inactive.

With `OCc1ccccc1`, the Potency result in test [1], in test [2], in test [3], in [4], in [5] and in test [8] was “inactive” each time. Besides, the Potency entry in test [9] and in [10] was “inactive” throughout. Besides, the compound was called inactive in test [6] and in test [7].
